Laboratory results reported in paper PMC4336329 (PLoS ONE, 2015).
The whole screen tested about 310,000 compounds, of which about 14,000 (4.5%) showed an effect of 50% or more. Effects have a minus sign here. The list comes from a sample in which strong results are over-represented; it also holds similar structures and randomly drawn compounds.

target: human ether-à-go-go-related gene (hERG) potassium channel (human, UniProt Q12809); assay: primary screen, population patch clamp on CHO cells stably expressing hERG; higher = less effect of the substance
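Also: peak tail current of the secondary pulse compared with the same well before compound.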

Chain of human ether-à-go-go-related gene (hERG) potassium channel (Q12809 whole entry, looked up): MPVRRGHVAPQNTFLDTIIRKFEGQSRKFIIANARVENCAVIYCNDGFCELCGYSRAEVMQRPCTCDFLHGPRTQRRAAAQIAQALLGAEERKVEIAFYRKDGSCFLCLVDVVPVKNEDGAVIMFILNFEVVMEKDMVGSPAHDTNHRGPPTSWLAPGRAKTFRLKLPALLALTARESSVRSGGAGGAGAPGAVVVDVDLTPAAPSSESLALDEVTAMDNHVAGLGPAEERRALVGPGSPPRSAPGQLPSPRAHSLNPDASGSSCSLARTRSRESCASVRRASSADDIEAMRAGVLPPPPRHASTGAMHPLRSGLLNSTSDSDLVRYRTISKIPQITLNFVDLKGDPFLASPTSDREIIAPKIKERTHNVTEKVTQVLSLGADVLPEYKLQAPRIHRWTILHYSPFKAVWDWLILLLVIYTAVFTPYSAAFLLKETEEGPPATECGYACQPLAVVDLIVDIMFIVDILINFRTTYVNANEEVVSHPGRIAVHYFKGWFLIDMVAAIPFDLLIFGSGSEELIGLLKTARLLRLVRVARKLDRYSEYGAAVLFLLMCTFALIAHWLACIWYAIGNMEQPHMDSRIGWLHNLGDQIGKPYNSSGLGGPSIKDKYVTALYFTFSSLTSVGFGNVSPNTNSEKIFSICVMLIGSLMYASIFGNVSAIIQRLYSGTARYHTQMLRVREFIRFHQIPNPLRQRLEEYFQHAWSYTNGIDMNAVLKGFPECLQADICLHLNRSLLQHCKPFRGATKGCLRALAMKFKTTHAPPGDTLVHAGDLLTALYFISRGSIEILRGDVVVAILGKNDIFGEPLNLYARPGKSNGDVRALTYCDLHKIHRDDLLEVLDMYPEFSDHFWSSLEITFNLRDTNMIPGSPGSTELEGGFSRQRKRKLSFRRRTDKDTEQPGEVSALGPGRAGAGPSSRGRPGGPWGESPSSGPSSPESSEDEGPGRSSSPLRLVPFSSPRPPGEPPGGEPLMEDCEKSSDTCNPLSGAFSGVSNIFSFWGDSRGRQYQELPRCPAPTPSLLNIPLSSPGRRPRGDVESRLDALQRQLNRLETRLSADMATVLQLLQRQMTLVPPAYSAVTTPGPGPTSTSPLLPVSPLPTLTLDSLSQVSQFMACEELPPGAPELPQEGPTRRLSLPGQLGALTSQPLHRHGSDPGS

SMILES	hERG current change (%, negative = inhibition) at 10uM
CCOc1cc(C2NC(=O)NC2=O)ccc1O (centres unmarked)	17.4%
Cc1ccc(C(=O)NCN2CCN(c3ccc(F)cc3)CC2)cc1	-28.9%
Cc1cc(C(=O)OCn2nnc3ccccc3c2=O)c(C)o1	-6.92%
CCc1cccc(CC)c1NC(=O)/C(C#N)=C/c1ccccc1C(F)(F)F	21.4%
O=C(COc1ccc2ccccc2c1)N/N=C/C1CC=CCC1 (centres unmarked)	1.93%
O=C(CN1CCC(n2nnc3cc(F)ccc32)CC1)NC1CC1	-4.99%
CC(Sc1nc(N)cc(=O)[nH]1)C(=O)NC1CCCCC1 (centres unmarked)	-4%
COc1ccc(S(=O)(=O)c2ccc(OC)c(OC)c2)cc1OC	-12.2%
O=C1COc2ccc(S(=O)(=O)CCC(=O)N3CCN(c4ccccc4)CC3)cc2N1	-13.1%
COc1ccc(CN2CCCC(C(=O)c3cccc(OC(C)C)c3)C2)cc1Cn1cccn1 (centres unmarked)	-69.9%
CNC(=O)c1csc(-c2ccc(Cl)cc2)n1	-4.29%
CCN(CC)CCCNC(=O)CNC(=O)c1nn(-c2ccc(OC)cc2)c(=O)c2ccccc12	23.8%
O=C1OC2(CCCCC2)OC(=O)C1=CNc1nccs1	3.3%
O=C(NCCCn1ccnc1)/C(=C\c1ccc(Br)cc1)NC(=O)c1ccccc1	-75.8%
CCN(CC)CCNC(=O)c1c(O)c2ccccc2n(Cc2ccccc2)c1=O.Cl	-63%
O=C(CCCOc1ccc(Cl)cc1Cl)N1CCc2ccccc2C1	12%
COc1ccc(CCNc2c3ccccc3nc3ccccc23)cc1OC.Cl	-69.7%
NC(=O)c1ccccc1-c1nc(-c2ccccc2)no1	-76.5%
CC1CCCC(N2CCN(C(=O)c3ccc(F)cc3)CC2)C1 (centres unmarked)	-44.1%
Nc1cc(C(=O)Nc2ccc(Cl)cc2)ccc1N1CC2CC(C1)c1cccc(=O)n1C2 (centres unmarked)	-62.1%
Oc1c(C=NCc2ccncc2)sc2ccccc12	-38.4%
Cn1nc(C(=O)NC2CCCC2)c2ccccc2c1=O	1.63%
COc1cc(/C=C/CN2CCN(CCC(C)C)C(CCO)C2)ccc1O (centres unmarked)	23%
Cn1c(=O)c(=O)n(C)c2cc(S(=O)(=O)N3CCC(Cc4ccccc4)CC3)ccc21	-10.9%
O=S(=O)(c1ccc(Cl)cc1)N1CCN(C2CCCCCC2)CC1	-17.3%
O=C(NCC(=O)N(Cc1ccccc1)C(C(=O)NC1CCCC1)c1ccncc1)c1ccco1 (centres unmarked)	5.71%
CCOC(=O)C1CCN(CCC(=O)Nc2cccc(Cl)c2C)CC1	-5.48%

SMILES	hERG current change (%, negative = inhibition) at 10uM
CC(C)C(=O)Nc1nc(-c2ccc([N+](=O)[O-])cc2)cs1	7.04%
O=C(NCCc1ccccc1)c1cc(-c2ccccc2)c(N2CCOCC2)s1	3.07%
Cc1cccc(NC(=O)c2cc(-c3ccc(C)s3)nc3ccccc23)n1	5.03%
Cc1ccc(CN2CCCN(Cc3ccccc3C)S2(=O)=O)cc1	21.1%
Cc1sc2ncn(CC(=O)NCCCC(=O)N3CCN(c4ncccn4)CC3)c(=O)c2c1C	7.64%
COc1ccc(C(=O)c2c3ccc(C(F)(F)F)cc3[n+]([O-])n2CCCC(N)=O)cc1	-51.6%
COc1cccc(Cn2nnc(C(=O)Nc3cc(C)ccc3OC)c2N)c1	8.11%
Cc1ccc(Cn2c(C(C)Nc3nc(-c4ccc(Cl)c([N+](=O)[O-])c4)cs3)nc3cc(C(F)(F)F)ccc32)cc1 (centres unmarked)	5.46%
CC1CCCN(CCCCOc2cccc(Br)c2)C1.O=C(O)C(=O)O (centres unmarked)	-69%
CC(=O)N1CCC(N(CCN2CCOCC2)C(=S)Nc2cccc(C)c2)CC1	0.988%
COc1ccccc1/C=C/CN1CCN(Cc2ccc(F)cc2)C(CCO)C1 (centres unmarked)	-51%
COc1ccc(CCN=C(N)C(C)c2ccccc2)cc1OC.Cl (centres unmarked)	11.4%
CCCCSc1nnc(CNC(=O)C23CC4CC(CC(C4)C2)C3)n1Cc1ccccc1	-29.7%
O=C(Nc1nc2ccccc2s1)c1ccc(N2CCCCC2)c([N+](=O)[O-])c1	6.67%
CC1(C)CC(=O)C(C=NCC2CCN(C(=S)Nc3ccccc3)CC2)=C(O)C1	-3.98%
CN(C)CCCN(C(=O)c1ccc(C(=O)c2ccccc2)cc1)c1nc2ccc(F)cc2s1	-74.9%
CSc1sc(C(=O)N2CCCCC2)c(-c2cccs2)c1C#N	-27.7%
COc1ccc(-c2cc(CNS(=O)(=O)c3cc(OC)ccc3OC)on2)cc1	6.1%
CCCCn1c(N)c(S(=O)(=O)c2ccc(C)cc2)c2nc3ccccc3nc21	-0.298%
COc1ccc(/C=N/NC(=O)c2ccncc2)cc1CN1CCOCC1	3.71%
COc1ccc(S(=O)(=O)N(C)c2ccc(C(=O)Nc3ccccc3C(=O)N3CCOCC3)cc2)cc1	-6.94%
CCOC(=O)CSc1nsc(SCC(=O)OCC)c1C#N	-55.7%
COc1ccc(CC(=O)NC2CC(C)(C)NC(C)(C)C2)cc1OC.Cl	16.9%
O=C(NCC(=O)N1CCN(C(=O)c2ccco2)CC1)c1cccc(Cl)c1	-48.6%
COc1ccccc1-c1cc(C(=O)N/N=C\c2cnn(C)c2C)c2ccccc2n1	-3.85%
CCCCn1c(CN2CCN(c3ccc(F)cc3)CC2)nc2c1c(=O)n(C)c(=O)n2C	-25%
